High-throughput results: PubChem BioAssay, National Center for Advancing Translational Sciences (NCATS)
The list is not random: actives were taken first. Their share in the collection is about 9.2%.
Rab9 promoter act: qHTS Assay for Rab9 Promoter Activators; Huh7 Rab9 promoter-luciferase reporter, luminescence, 24 h; Potency, µM (highest dose often 9.22 µM), for inactives: at the highest dose activation, negative = inhibition, hits mostly activators; hit rate 2.8% among 320,000; AID 485297, 2010; further: % of control where 0% means no effect; nearly all actives have a fitted effect of over 60% in size
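Measured in stably transfected Huh7 cells bearing a Rab9 promoter–luciferase construct: 24 h compound treatment at 37 °C, followed by luminescence detection.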
ELG1 genotoxic: qHTS screen for small molecules that induce genotoxicity in human embryonic kidney (HEK293T) cells expressing luciferase-tagged ELG1; HEK293T ELG1-luciferase reporter, luminescence, 16 h; Potency, µM (highest dose often 46 µM), for the others: at the highest dose activity change, positive = activation, hits mostly activators; hit rate 1.3% among 330,000; AID 504466, 2011; further: % of control where 0% means no effect; nearly all actives have a fitted effect of over 60% in size
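Quantitative HTS format in 1536-well plates. HEK293T ELG1-luciferase reporter cells receive test compound and are incubated 16 hr at 37 °C, 5% CO2; ONE-Glo added, 30 min room temperature, then luminescence read.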
SMN2 splice enh: qHTS Assay for Enhancers of SMN2 Splice Variant Expression | HEK293 SMN2-luciferase splicing reporter, luminescence, 30-36 h | Potency, µM (top dose mostly 46.1 µM), for the others: top-dose activity change, positive = activation, usual class: activators | hit rate 2.8% among 210,000 | AID 1458, 2008; further: % of control where 0% means no effect; nearly all actives have a fitted effect of over 55% in size
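qHTS luciferase splicing reporter: luminescence rises when SMN2 exon 7 is included in transfected HEK293 cells. Compound exposure lasted 30-36 h at 37C, with 4.5 mM final sodium butyrate as control, followed by a ONE-Glo read.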
ELG1 DNA repair: qHTS screen for small molecules that inhibit ELG1-dependent DNA repair in human embryonic kidney (HEK293T) cells expressing luciferase-tagged ELG1; HEK293T ELG1-luciferase reporter, luminescence, 16 h; DNA damage induced by 5-fluorouridine; Potency, µM (highest dose often 46.1 µM), without a hit: at the top dose activity change, negative = inhibition, actives largely listed as inhibitors; hit rate 2.3% among 330,000; further: on the % scale 0 is the no-effect control and ±100 the full control effect; nearly all actives have a fitted effect of over 55% in size
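Luminescence from the luciferase reporter, measured 30 min after ONE-Glo reagent at room temperature, was the read-out. Beforehand, 2,000 cells per well were exposed for 16 hr at 37 °C to 5-fluorouridine together with compound or vehicle.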
FLuc counter: qHTS profiling assay for firefly luciferase inhibitor/activator using purifed enzyme and Km concentrations of substrates (counterscreen for miR-21 project) | Luciferin 4-monooxygenase (Photinus pyralis), P08659 | purified FLuc, Km substrates, luminescence inhibition | Potency, µM (doses to about 57.5 µM), for inactives: at the top dose activity change, negative = inhibition, most hits filed as inhibitors | hit rate 6.9% among 360,000 | AID 588342, 2011;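 further: plate controls were vehicle for no effect and reference inhibitor for full effect; nearly all actives have a fitted effect of over 55% in size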
Target sequence (P08659 whole entry, looked up): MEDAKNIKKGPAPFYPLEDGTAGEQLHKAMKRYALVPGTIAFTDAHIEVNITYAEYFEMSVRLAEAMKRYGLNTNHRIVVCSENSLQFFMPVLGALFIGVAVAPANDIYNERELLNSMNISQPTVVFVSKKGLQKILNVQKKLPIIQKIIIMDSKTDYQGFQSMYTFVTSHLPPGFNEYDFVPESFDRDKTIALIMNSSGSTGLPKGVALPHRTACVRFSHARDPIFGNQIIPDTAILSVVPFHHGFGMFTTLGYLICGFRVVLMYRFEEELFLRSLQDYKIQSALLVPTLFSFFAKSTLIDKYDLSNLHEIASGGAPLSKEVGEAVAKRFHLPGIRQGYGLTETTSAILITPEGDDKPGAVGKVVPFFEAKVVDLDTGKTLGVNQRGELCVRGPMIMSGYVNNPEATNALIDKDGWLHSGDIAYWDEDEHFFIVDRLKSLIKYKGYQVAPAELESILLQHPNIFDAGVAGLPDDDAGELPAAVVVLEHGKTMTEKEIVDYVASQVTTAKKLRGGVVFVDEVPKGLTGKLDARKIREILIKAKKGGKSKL
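Biochemical qHTS of compounds, final roughly 60 µM downward over six points, against 10 nM purified firefly luciferase using Km concentrations of substrates (10 uM D-luciferin, 10 uM ATP) in Tris acetate pH 7.5 buffer; luminescence output.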
NPC1 prom act: qHTS Assay for NPC1 Promoter Activators | Huh7 NPC1 promoter luciferase reporter, 24 h | Potency, µM (top dose mostly 9.22 µM), inactives show at the top dose activation, most hits filed as activators | hit rate 2.4% among 320,000; further: % of control where 0% means no effect; nearly all actives have a fitted effect of over 60% in size
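Luminescence read-out of NPC1 promoter-driven luciferase in stably transfected Huh7 cells; compounds delivered in DMSO and left 24 h at 37C, 5% CO2, qHTS titration format.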
The depositor's hits bear a star; ? = inconclusive; · = no result given. The call rests on the fitted dose curve; in most records, active means well fitted curve in the direction sought with a large enough effect; inconclusive means small, poorly fitted or top-dose-only effect, or another doubt; inactive means no such curve, though single readings can be large; an effect the other way counts as inactive or inconclusive. Potency means the concentration at half of the fitted maximal effect.

SMILES	Rab9 promoter act	ELG1 genotoxic	SMN2 splice enh	ELG1 DNA repair	FLuc counter	NPC1 prom act
CCOC(=O)c1c(C)[nH]c(C(=O)Cn2c(=O)c3c(ncn3CC)n(Cc3ccccc3)c2=O)c1C	3.0%	-2.3%	26.4%	20.6µM*	1.1%	-4.0%
Cc1cc(C(=O)COc2cccnc2[N+](=O)[O-])c(C)n1Cc1ccco1	16.5%	11.3%	-18.5%	-5.6%	?	8.7%
O=C(CNC(=O)c1cccs1)c1ccc(Br)cc1	0.447µM*	?	·	?	9.53µM*	0.794µM*
COc1ccc(NC(=O)Nc2cccc3ccccc23)cc1OC	-1.1%	8.5%	·	2.4%	-8.1%	-2.1%
COc1cccc(OC)c1C(=O)OCC(=O)Nc1ccc(OC(F)(F)F)cc1	-1.9%	-5.4%	-0.4%	20.6µM*	-3.2%	25.5%
CC(O)CNc1nc2sc3c(c2c(=O)n1CCc1ccccc1)CCCCC3 (stereo not given)	0.2%	2.8%	3.9%	-29.4%	?	-0.6%
Cc1cccc(NC(=O)CSc2nnc(NC(=O)C3CC3)s2)c1C	16.3%	7.7%	·	24.9%	0.5%	-0.7%
Cc1ccc(NC(=S)N2CCC(c3ccc(C)cc3)C2)cc1 (stereo not given)	?	?	·	?	15.1µM*	26.5%
COc1ccc(-c2c(C)nn3c(N4CCOCC4)cc(C)nc23)cc1OC	-4.1%	-8.0%	·	16.4µM*	-0.6%	-5.0%
Cc1ccc2c(=O)cc(C(=O)N(Cc3ccccc3Cl)C3CCS(=O)(=O)C3)oc2c1 (stereo not given)	·	·	-2.1%	·	-1.5%	·
COc1ccc(-n2cc(CNCc3cccnc3)c(-c3cccc(F)c3)n2)cc1	-4.4%	-5.6%	·	-18.5%	9.53µM*	1.0%
COc1ccc(NC(=O)Cc2coc3cc(C)ccc23)cc1S(=O)(=O)N1CCOCC1	19.7%	1.6%	-5.3%	2.3%	15.1µM*	13.1%
COc1cc2[nH]c(=O)n(CCCCCC(=O)NCCc3ccccc3)c(=O)c2cc1OC	·	·	4.2%	·	0.3%	·
Cn1c(=O)c(/C=C/c2ccccc2)nc2ccccc21	3.55µM*	?	11.2µM*	?	2.69µM*	?
Cc1nc(-c2ccc(NS(=O)(=O)c3ccccc3)cc2)cs1	-3.4%	0.2%	7.1%	-0.5%	-16.4%	1.3%
CCNc1nc(NCC)n2c(SCC(=O)Nc3cc(OC)ccc3OC)nnc2n1	9.1%	-0.8%	·	-3.8%	6.2%	8.5%
CCOc1ccc(NC(=O)N2CCN(S(=O)(=O)c3ccc4c(ccn4C)c3)CC2)cc1	·	·	·	·	-2.1%	·
COC(=O)c1ccccc1NC(=O)CN1C(=O)COc2ccccc21	·	·	-8.7%	·	-8.0%	·
NS(=O)(=O)c1cccc(NC(=O)c2ccc3nc[nH]c3c2)c1	-5.8%	-1.3%	·	-4.7%	19µM*	-4.6%
COc1ccc(OC)c(CC(=O)Nc2ccc3c(c2)CCC3)c1	-0.7%	0.3%	·	-19.9%	-10.8%	-1.4%
COc1ccc(Sc2ccc(/C=C3\C(=O)NN(c4ccccc4)C3=O)o2)cc1	-6.6%	3.6%	0.2%	6.3%	-17.4%	-2.8%
CN(C(=O)CSc1nnc(-c2ccc(OC(F)F)cc2)n1N)C1CCS(=O)(=O)C1 (stereo not given)	-2.0%	-8.1%	·	2.7%	6.9%	0.8%
CN1CCN(CC(=O)Nc2nc3c(s2)CCCC3)CC1	9.9%	-0.2%	·	?	-4.6%	7.9%
Cc1ccc(-n2c(N)c(-c3nc4ccccc4n3C)sc2=S)cc1	27.7%	-1.0%	-21.1%	?	-2.5%	?
O=C(NCc1ccc(F)cc1)c1c2c(nc3ccccc13)CCC2	?	14.4%	5.2%	?	13.5µM*	?
SMILES	Rab9 promoter act	ELG1 genotoxic	SMN2 splice enh	ELG1 DNA repair	FLuc counter	NPC1 prom act
O=C(CNC(=O)c1cccs1)OCc1ccc(Br)cc1	3.5%	-2.9%	·	1.9%	2.3%	1.4%
CCn1c(SCC(=O)NC2CCCCC2)nc2c(c1=O)SCC2	-3.3%	-2.0%	·	1.7%	-0.8%	-2.5%
CCOc1ccc(S(=O)(=O)/N=C(/Nc2ccc(OC)cc2)c2ccccc2)cc1	8.8%	5.6%	·	14.5%	-2.3%	12.0%
COc1ccc(Cl)cc1NC(=O)C(=O)N/N=C/c1cc(C)n(-c2ccc(C)cc2)c1C	-0.7%	1.5%	8.9%	8.4%	3.38µM*	-2.9%
CC(Cc1ccccc1)NC(=O)c1cc2ccccc2o1 (stereo not given)	2.51µM*	?	·	?	?	3.16µM*
O=C(Nc1ccc2c(c1)OCCO2)c1cccnc1	3.98µM*	?	?	?	?	?
O=C(Oc1ccccc1)c1ccc(NC(=O)c2ccco2)cc1	29.6%	?	8.5%	?	2.69µM*	21.7%
CCOc1ccccc1NC(=O)CCn1ccnc1	-0.9%	-1.0%	·	1.1%	-2.5%	0.0%
COc1cc(CC(=O)Nc2nc(-c3ccccc3)c(C(C)=O)s2)cc(OC)c1OC	-9.0%	-10.0%	·	8.2µM*	-0.4%	-4.5%
O=C(CSc1nccn1Cc1ccc(F)cc1)NCc1ccc(F)cc1	·	·	·	·	-9.2%	·
CN(C(=O)c1ccc(NC(=O)c2ccco2)cc1)c1ccccc1	?	?	·	?	16.9µM*	?
N#Cc1ccc(CSc2nnc(Nc3ccccc3)s2)cc1	-5.1%	2.5%	-21.8%	-17.2%	-1.3%	-1.0%
Cc1cc(=O)[nH]c(SCC(=O)Nc2nc3ccccc3s2)n1	-0.9%	-0.1%	-21.4%	6.5%	?	1.0%
CCc1ccc(C2NC(=O)c3ccccc3O2)cc1 (stereo not given)	-3.7%	3.8%	·	5.5%	?	0.1%
O=C(Nc1noc2ccccc12)c1c(F)cccc1F	·	·	22.4µM*	·	7.57µM*	·
Cc1ccc(Cl)cc1NC(=O)c1cnn2c1NC(c1ccco1)CC2C(F)(F)F (stereo not given)	-5.3%	-12.1%	12.7%	18.4µM*	0.5%	0.6%
Cc1cccc(OCCCC(=O)Nc2ccc(N(C)C)cc2)c1	?	?	0.1%	?	8.49µM*	?
COC(=O)c1sc(S(=O)(=O)N2CCN(c3ccccc3F)CC2)c(C(=O)OC)c1C	·	-2.3%	·	-26.0%	·	·
